# In all, about 2,900 compounds were measured (“NF-kB SEAP reporter activity, fold change vs agonist alone”: median about 0.99, highest 2% from about 2.6 on). The sample as a whole holds a higher share of the highest values than the screen did.
# Experiments:
# RAW-Dual [1] = assay: NF-kB SEAP reporter activity, fold change vs agonist alone; higher = enhanced NF-kB activity; details: library stock concentration (final ~1000-fold dilution): 10 mM
# How it was run: (§1)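 Cytotoxic wells were those whose IncuCyte confluency was below 70% of agonist controls in both mask sets. The cells were RAW-Dual macrophages at 50,000 cells/well in DMEM on 384-well plates, dosed with 50 nL of library stock by pin tool, stimulated with a PRR agonist 1 h later, and kept at 37 °C, 5% CO2 for 20 hours. IRF and NF-κB reporter activity, as fold change over agonist-alone wells, came from supernatant read by QuantiLuc luminescence and QuantiBlue absorbance, respectively.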
# RAW-Dual [2] = assay: NF-kB SEAP reporter activity, fold change vs agonist alone; cytotoxicity flag (confluency mask): not cytotoxic; higher = enhanced NF-kB activity
# How it was run: as §1
# RAW-Dual [3] = assay: NF-kB SEAP reporter activity, fold change vs agonist alone; cytotoxicity flag (confluency mask): cytotoxic (confluency <70% of control); higher = enhanced NF-kB activity
# How it was run: as §1
# [4] = cytotoxicity flag (confluency mask): not cytotoxic, agonist: Imiquimod (TLR7) […]
# [5] = cytotoxicity flag (confluency mask): not cytotoxic, agonist: MPLA (TLR4) […]
# [6] = agonist: ODN 1826 (TLR9) 0.5 ug/mL
# [7] = agonist: Pam2CSK4 (TLR2/6) 0.1 ug/mL
# [8] = agonist: Pam3CSK4 (TLR2/1) 0.1 ug/mL
structure (smiles),measurement,setting,value
O=c1c(-c2ccc(O)cc2)coc2cc(OC3OC(CO)C(O)C(O)C3O)ccc12 (configuration not stated),NF-kB SEAP reporter activity,RAW-Dual [1]; [4],1.08
same,NF-kB SEAP reporter activity,RAW-Dual [1]; [5],1.08
O=c1c(-c2ccc(O)cc2)coc2cc(OC3OC(CO)C(O)C(O)C3O)ccc12 (configuration not stated) (library stock concentration (final ~1000-fold dilution): 10 mM),NF-kB SEAP reporter activity,RAW-Dual [2]; agonist: LPS (TLR4) 0.1 ug/mL,1.62
same,NF-kB SEAP reporter activity,RAW-Dual [2]; [6],1.17
same,NF-kB SEAP reporter activity,RAW-Dual [2]; [7],1.25
same,NF-kB SEAP reporter activity,RAW-Dual [2]; [8],1.38
CN(CC(=O)N(Cc1ccc(C2CCCCC2)cc1)c1ccc(C(=O)NO)cc1)S(=O)(=O)c1c(F)c(F)c(F)c(F)c1F,NF-kB SEAP reporter activity,RAW-Dual [1]; [4],1.3
same,NF-kB SEAP reporter activity,RAW-Dual [1]; [5],1.02
CN(CC(=O)N(Cc1ccc(C2CCCCC2)cc1)c1ccc(C(=O)NO)cc1)S(=O)(=O)c1c(F)c(F)c(F)c(F)c1F (library stock concentration (final ~1000-fold dilution): 10 mM),NF-kB SEAP reporter activity,RAW-Dual [2]; agonist: LPS (TLR4) 0.1 ug/mL,0.324
same,NF-kB SEAP reporter activity,RAW-Dual [2]; [6],1.53
same,NF-kB SEAP reporter activity,RAW-Dual [2]; [7],0.374
same,NF-kB SEAP reporter activity,RAW-Dual [2]; [8],0.284
CC(C)(C)c1ccc(S(=O)(=O)NCc2ccc(C(=O)Nc3cccnc3)cc2)cc1 (library stock concentration (final ~1000-fold dilution): 10 mM),NF-kB SEAP reporter activity,RAW-Dual [2]; agonist: LPS (TLR4) 0.1 ug/mL,0.67
same,NF-kB SEAP reporter activity,RAW-Dual [2]; [6],1.1
same,NF-kB SEAP reporter activity,RAW-Dual [2]; [7],0.834
same,NF-kB SEAP reporter activity,RAW-Dual [2]; [8],0.706
CNCc1ccc(-c2cc(-c3nc(-c4ccc(S(=O)(=O)C(C)C)cc4)cnc3N)on2)cc1,NF-kB SEAP reporter activity,RAW-Dual [1]; [4],0.858
same,NF-kB SEAP reporter activity,RAW-Dual [1]; [5],0.98
CS(=O)(=O)c1ccc(-c2cnc(N)c(C(=O)Nc3ccccc3)n2)cc1,NF-kB SEAP reporter activity,RAW-Dual [1]; [4],1.45
same,NF-kB SEAP reporter activity,RAW-Dual [1]; [5],2.21
CN1CCN(S(=O)(=O)c2ccc(-c3cnc(N)c(C(=O)Nc4cccnc4)n3)cc2)CC1 (library stock concentration (final ~1000-fold dilution): 10 mM),NF-kB SEAP reporter activity,RAW-Dual [2]; agonist: LPS (TLR4) 0.1 ug/mL,4.28
same,NF-kB SEAP reporter activity,RAW-Dual [2]; [6],2.61
same,NF-kB SEAP reporter activity,RAW-Dual [2]; [7],1.11
same,NF-kB SEAP reporter activity,RAW-Dual [2]; [8],2.07
CS(=O)(=O)O.Cc1ccc(NC(=O)c2ccc(CN3CCN(C)CC3)cc2)cc1Nc1nccc(-c2cccnc2)n1 (library stock concentration (final ~1000-fold dilution): 10 mM),NF-kB SEAP reporter activity,RAW-Dual [3]; agonist: LPS (TLR4) 0.1 ug/mL,1.29
same,NF-kB SEAP reporter activity,RAW-Dual [3]; [6],0.201
same,NF-kB SEAP reporter activity,RAW-Dual [3]; [7],1.13
same,NF-kB SEAP reporter activity,RAW-Dual [3]; [8],1.25
CC(C)(C)c1ccc(S(=O)(=O)NCc2ccc(C(=O)Nc3cccnc3)cc2)cc1,NF-kB SEAP reporter activity,RAW-Dual [1]; [4],0.865
same,NF-kB SEAP reporter activity,RAW-Dual [1]; [5],0.908
CN1CCN(S(=O)(=O)c2ccc(-c3cnc(N)c(C(=O)Nc4cccnc4)n3)cc2)CC1,NF-kB SEAP reporter activity,RAW-Dual [1]; [4],1.5
same,NF-kB SEAP reporter activity,RAW-Dual [1]; [5],2.5
CNCc1ccc(-c2cc(-c3nc(-c4ccc(S(=O)(=O)C(C)C)cc4)cnc3N)on2)cc1 (library stock concentration (final ~1000-fold dilution): 10 mM),NF-kB SEAP reporter activity,RAW-Dual [2]; agonist: LPS (TLR4) 0.1 ug/mL,1.06
same,NF-kB SEAP reporter activity,RAW-Dual [2]; [6],0.943
same,NF-kB SEAP reporter activity,RAW-Dual [2]; [7],0.871
same,NF-kB SEAP reporter activity,RAW-Dual [2]; [8],1.05
CS(=O)(=O)O.Cc1ccc(NC(=O)c2ccc(CN3CCN(C)CC3)cc2)cc1Nc1nccc(-c2cccnc2)n1,NF-kB SEAP reporter activity,"RAW-Dual [1]; cytotoxicity flag (confluency mask): cytotoxic (confluency <70% of control), agonist: Imiquimod (TLR7) […]",1.24
same,NF-kB SEAP reporter activity,"RAW-Dual [1]; cytotoxicity flag (confluency mask): cytotoxic (confluency <70% of control), agonist: MPLA (TLR4) […]",1.46
CS(=O)(=O)c1ccc(-c2cnc(N)c(C(=O)Nc3ccccc3)n2)cc1 (library stock concentration (final ~1000-fold dilution): 10 mM),NF-kB SEAP reporter activity,RAW-Dual [2]; agonist: LPS (TLR4) 0.1 ug/mL,4.61
same,NF-kB SEAP reporter activity,RAW-Dual [2]; [6],0.67
same,NF-kB SEAP reporter activity,RAW-Dual [2]; [7],1.02
same,NF-kB SEAP reporter activity,RAW-Dual [2]; [8],1.48
CS(=O)(=O)c1ccc(C(=O)Nc2ccc(Cl)c(-c3ccccn3)c2)c(Cl)c1 (library stock concentration (final ~1000-fold dilution): 10 mM),NF-kB SEAP reporter activity,RAW-Dual [2]; agonist: LPS (TLR4) 0.1 ug/mL,1.19
same,NF-kB SEAP reporter activity,RAW-Dual [2]; [6],1.4
same,NF-kB SEAP reporter activity,RAW-Dual [2]; [7],0.898
same,NF-kB SEAP reporter activity,RAW-Dual [2]; [8],1.01
CS(=O)(=O)c1ccc(C(=O)Nc2ccc(Cl)c(-c3ccccn3)c2)c(Cl)c1,NF-kB SEAP reporter activity,RAW-Dual [1]; [4],1.07
same,NF-kB SEAP reporter activity,RAW-Dual [1]; [5],0.945
CC/C=C\C/C=C\C/C=C\C/C=C\C/C=C\C/C=C\CCC(=O)NCCNC(=O)c1ccccc1O (library stock concentration (final ~1000-fold dilution): 10 mM),NF-kB SEAP reporter activity,RAW-Dual [3]; agonist: LPS (TLR4) 0.1 ug/mL,0.318
same,NF-kB SEAP reporter activity,RAW-Dual [3]; [6],0.298
same,NF-kB SEAP reporter activity,RAW-Dual [3]; [7],0.133
same,NF-kB SEAP reporter activity,RAW-Dual [3]; [8],0.184

# — the supplement of paper PMC10037445
